mHTT-CaM PPI inh: inhibitors of human mutant huntingtin-calmodulin interaction; P42858; AID 1671202; 190,000 compounds, 3.6% hits; AlphaScreen His-mHTT/GST-CaM binding, luminescence; inhibition, % at 15 µM;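 further: 0% = both proteins with DMSO and 100% = one protein alone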
Pf apPOL block: Pf-apPOL DNA polymerase inhibition; Recombinant Pf-apPOL, molecular beacon fluorescence, 1.5 h; inhibition, % at 10 µM; 210,000 compounds, 0.25% hits; AID 1794808
* hit, by the source's call; i = inactive; · = no result given; ! = not confirmed by another sample. Compounds with a hit are over-represented: about 3.6% of the library has one in this group of screens. No stated cut-off is given here; in the data, active means inhibition above about 50%; inactive means the rest.

SMILES | mHTT-CaM PPI inh | Pf apPOL block
COc1ccc(-c2cc(C(=O)O)c3cc(C)ccc3n2)cc1 | -3 | -5
O=C(Nc1cc(Cl)cc(Cl)c1)c1ccc(F)c(S(=O)(=O)NCc2ccc(F)cc2)c1 | 53* | 39
CCOc1ccccc1C(=O)N1CCc2cc(OC)c(OC)cc2C1COc1ccccc1OC (centres undefined) | 55* | -4
Cc1nnsc1C(=O)N1CCC(C(F)(F)F)CC1 | · | 5
COc1cc([N+](=O)[O-])ccc1NC(=O)NC1(C(F)(F)F)Oc2ccccc2O1 | 15 | 4
COCCN1COc2ccc3c(=O)c(-c4ccccc4OC)c(C)oc3c2C1 | -7 | 2
O=c1[nH]c(/C=C/c2cccnc2)nc2ccccc12 | 100* | -4
Cc1cc(NC(=O)C2CCCN(c3nnc4cccc(C)n34)C2)ccc1F (centres undefined) | 36 | -2
CCc1ccccc1Nc1c(-c2nc(C)no2)cnc2nc(C)ccc12 | 41 | -17
O=C(NCc1csc(C2CCCN(C(=O)c3cc(F)cc(F)c3)C2)n1)C1CCC1 (centres undefined) | 12 | -1
CCC(CO)NCC(O)COc1cccc2ccccc12 (centres undefined) | -1 | 0
c1ccc(CNCc2cnc[nH]2)cc1 | 94* | -8
COc1ccc(Cl)cc1NC(=O)c1c(NCc2ccccn2)sc2c1CCCC2 | 75* | -17
COc1cccc2sc(Nc3nc4ccc(S(C)(=O)=O)cc4s3)nc12 | -36 | -252
OC[C@@H]1[C@@H](c2ccc(Cl)cc2)C(c2ccc(F)cc2)=NN1c1ccccc1 | 72* | -4
CCN(Cc1ccccc1)S(=O)(=O)c1ccc(C(=O)Nc2nnc(C)o2)cc1 | 74* | -16
O=C1CCCC2=C1C(c1ccc3c(c1)OCO3)C1C(=O)c3ccccc3C1=N2 (centres undefined) | 55* | -5
COc1cc(C2C(=O)N(C3CCC(C)CC3)CC(=O)N2C2CC2)ccc1OC(C)C (centres undefined) | 9 | -14
CC(Oc1ccccc1F)C(=O)NCCN1CCCCC1 (centres undefined) | -1 | -3
Cc1ccc(NC(=O)c2cccnc2-c2ccsc2)c(C)c1 | 1 | 1
Cc1cccc2ccc(C3C(=O)c4ccccc4C3=O)nc12 | 4 | -9
Cc1ccc(-c2nccn3cc(C(=O)N4CCOCC4)nc23)cc1 | -3 | 6
Cn1c(COc2ccccc2)nn(CN2CCC3(CC2)OCCO3)c1=S | -8 | ·
O=Cc1ccc(-c2ccccc2[N+](=O)[O-])o1 | 8 | -1
CCc1ccc2c(c1)C(=O)C(=O)N2 | 21 | -4
SMILES | mHTT-CaM PPI inh | Pf apPOL block
CC1CCN(Cc2csc(N3CCN(C(=O)CSc4ccccc4)CC3)n2)CC1 | 0 | -5
O=C(c1cccc(Cl)c1)N1CCC(n2c(-c3ccco3)nc3cccnc32)C1 (centres undefined) | 51* | 4
O=c1[nH]c2ccc(Cl)cc2c(-c2ccccc2)c1C1=NOC(c2ccccc2)C1 (centres undefined) | 100* | -10
CCOC(CNC(=O)c1ccc2c(c1)ncn2-c1ccc(OCc2ccccc2)cc1)OCC | 33 | -4
COc1ccc(C2=N/C(=C\c3ccccc3F)C(=O)O2)c(Br)c1 | 8 | -4
Cc1ccc(NC(=O)CCc2cccc3[nH]ccc23)cc1C | 22 | 0
COc1ccc(C(=O)N2CCc3nc[nH]c3C2)cc1OC | 5 | 2
CC(C)(C)c1[nH]nc2c1C(c1ccccc1F)C(C#N)=C(N)O2 (centres undefined) | 4 | -3
O=C(Nc1ccccc1C(=O)O)c1cccc(C(=O)Nc2ccccc2C(=O)O)c1 | 70* | -1
Cc1ccc(OCC(=O)Nc2ccc(N3CCCC3)cc2)cc1C | 99* | 4
NS(=O)(=O)c1cc2c3c(c1)C1C=CCC1C(c1ccc([N+](=O)[O-])cc1)N3CC1CC=CC21 (centres undefined) | 63* | -8
COc1cc(C(=O)NCc2ccc(C)cc2)c([N+](=O)[O-])cc1OC | 6 | -4
O=C(c1ccccc1)N1CCCC2(CC(c3cccnc3)=CO2)C1 (centres undefined) | 97* | -10
Cc1ccc(C(=O)N2CCc3sc(C(=O)NCc4ccc5c(c4)OCO5)cc3C2)cc1 | 12 | -5
COc1ccc(OC)c(NC(=O)C2=C(C)NC(=O)NC2c2ccccc2F)c1 (centres undefined) | 3 | 1
O=C(Nc1cccc(-c2nc3ccccc3[nH]2)c1)c1ccc([N+](=O)[O-])cc1 | 84*! | 2
COc1nn(C)cc1C(=O)NCC(=O)NCc1ccccn1 | -22 | -1
O=C(O)/C=C/c1cccc(N=Cc2ccc([N+](=O)[O-])o2)c1 | 71* | -2
C/C(=C1/C(=O)N(c2ccc([N+](=O)[O-])cc2)N=C1c1ccccc1)N(C)C | 53* | 0
C[C@@]12CCC=C[C@H]1[C@H](c1cccc([N+](=O)[O-])c1)N(Cc1ccccc1)C2=O | 10 | -4
CCN1c2cc(C)ccc2-n2cccc2C12CCN(C(=O)c1ccc3c(c1)OCO3)CC2 | 66* | -4
CC1(C)CC(=O)C2=C(C1)N=C1c3ccccc3C(=O)C1C2c1cccc(Br)c1 (centres undefined) | 61* | -3
Cc1ccc(NCCNC(=O)Cc2c[nH]c3ccccc23)nn1 | -13 | -7
CSc1ccccc1C(=O)N1CCC(Cn2nc(C)cc2C)CC1 | -10 | -9
CC(=O)Nc1ccc(-c2cn3nc(-c4ccccc4)sc3n2)cc1 | 58* | 0
SMILES | mHTT-CaM PPI inh | Pf apPOL block
CC(C)COc1ccc(C(=O)Nc2cccc([N+](=O)[O-])c2)cc1 | 0 | -9
COc1ccc(NC(=O)N2CCc3c(nc(-c4ccc(F)cc4)[nH]c3=O)C2)c(C)c1 | 0 | 0
O=C(CSc1ccc(-n2ccnc2)nn1)N1CCc2ccccc21 | -4 | -7
COc1ccc2c(c1)NC1(CCN(C(=O)COc3cccc(C)c3)CC1)c1cccn1-2 | 85* | -9
Cn1c(O)c(C2=c3cc(Br)ccc3=NC2=O)sc1=Nc1ccc(Cl)cc1 | 7 | -45
Cc1cc(C)c2c(c1)CC(C)(C)c1[nH]c(-c3ccc(Cl)cc3Cl)nc1-2 | · | -4
Cc1cc(C)nc(SCC(=O)c2ccc(C(C)C)cc2)n1 | -14 | -2
COc1ccc(Cl)cc1NC(=O)CSc1nc(=O)n2cccc(C)c2n1 | -6 | -6
O=[N+]([O-])c1ccc2nc(Nc3ccc(Cl)c(Cl)c3)c(Nc3ccc(Cl)c(Cl)c3)nc2c1 | -3 | ·
Cc1ccc2c(c1)c1cccc3c1n2CCN3CCC(N)=O | 69* | -4
N#Cc1ccc(N=Cc2cc(I)cc(I)c2O)cc1 | 53* | 0
CCCCN1C(=O)C(C)(C(=O)NCc2ccco2)Oc2cccnc21 (centres undefined) | -2 | -8
COc1ccccc1N1CCN(CC(O)COC23CC4CC(CC(C4)C2)C3)CC1 (centres undefined) | 10 | -8
CC(C)Cc1nnc(NS(=O)(=O)Cc2ccccc2)s1 | 0 | -1
Cc1[nH]nc2c1C1(CCCCC1)C(C#N)=C(N)O2 | -9 | -1
Fc1ccc(C2CC(c3ccc(Cl)cc3)Nc3ncnn32)cc1 (centres undefined) | 58* | 3
Cc1ccc2nc(NC(=O)C3CC(=O)N(CCc4c[nH]c5ccc(F)cc45)C3)sc2c1 (centres undefined) | 91* | -1
CN(C)CCCNc1nc(-c2ccccc2O)nc2ccccc12 | 1 | -15
Cc1nc(C(=O)N2CCCCC2)c(C)n1C1CCN(S(C)(=O)=O)CC1 | 0 | -5
Cc1nc(-c2ccccn2)nc(NC2CCN(c3ncc(C(F)(F)F)cc3Cl)CC2)c1Cl | · | -5
CC(C)C1C(=O)N(Cc2cn(CCC3OCCCO3)nn2)CCS(=O)(=O)N1Cc1ccc(-c2ccc(F)nc2)cc1 (centres undefined) | 42 | -1
Cc1cc2c(c(=O)o1)C(c1cccc(Cl)c1Cl)C(C#N)=C(N)O2 (centres undefined) | 1 | -4
COc1cccc(NC2=CC(=O)CC(c3ccccc3)C2)c1 (centres undefined) | -3 | -17

Screens (PubChem)
